{
  "source": "the supplement of paper PMC9337992",
  "note": "± gives the standard deviation of the averaged measurements.",
  "data": [
    {"system": "MDAMB231", "experiment": "cell proliferation (confluence) relative to DMSO control; higher = less growth inhibition", "settings": "5 uM; 6 d", "experimental": "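Epigenetic chemical probe screen: 15 TNBC cell lines, 500 cells per well in 384-well plates, treated with 5 uM of each of 36 SGC probes for 6 d. Confluency was imaged by IncuCyte ZOOM and normalised to DMSO control wells. Four replicate wells per compound.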", "units": {"cell proliferation": "%"}, "values": [
      {"smiles": "c1ccc([C@@H]2C[C@H]2NC2CCNCC2)cc1", "cell proliferation": "98.48 ± 0.8"},
      {"smiles": "O=C(O)CNC(=O)c1c(O)c2ccccc2n(Cc2ccccc2)c1=O", "cell proliferation": "97.33 ± 0.35"},
      {"smiles": "COc1cc(C(=O)N2CC[C@@H](O)[C@@H](N)C2)cc2nc(-c3cc4ccccc4n3CC3CC3)n(C)c12", "cell proliferation": "88.8 ± 9.1"}
    ]}
  ]
}
